Data reported in PubChem BioAssay AID449762 (Southern Research Specialized Biocontainment Screening …, 2010).
Hit rate of the full screen: of about 330,000 compounds, about 1,900 (0.58%) were called active. Roughly 4% stayed inconclusive and do not appear here. The list is a sample of the results. Potency and affinity values are given separately. Unmarked numbers belong to inactive results. Cut-off read from the data, not from the text of the source: inconclusive = inhibition above about 70% without an active follow-up result; inactive = below that.

Assay: M. tuberculosis growth inhibition, HTS (AID 449762);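 note: bacterial growth assessed after seven days of incubation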
Details: M. tuberculosis H37Rv growth inhibition, 7H9 media; at 25 µM; active compounds read high

Q: With COc1ccc(OC)c(N/C(C)=C/C(=O)c2ccc(C)o2)c1 as the molecule, how does the inhibition read?
A: 5.43%

Q: Which inhibition does the source give for C/C(=C\C(=O)c1ccc(C)o1)Nc1ccc(C(=O)O)cc1C here?
A: -5.52%

Q: Which inhibition does the source give for Cc1nc2sccn2c1-c1csc(NCc2ccccc2)n1 here?
A: 54.7%

Q: With Cc1ccn2c(-c3csc(NCc4ccco4)n3)c(C)nc2c1 as the molecule, how does the inhibition read?
A: 7.31%

Q: Which inhibition does the source give for O=C(COC(=O)CCN1C(=O)c2ccccc2C1=O)Nc1ccccc1[N+](=O)[O-] here?
A: -0.89%

Q: Which inhibition does the source give for O=C(Nc1ccccc1)C1C2/C=C\CCCCC21 (stereo not given) here?
A: 5.24%

Q: Which inhibition does the source give for Cc1ccc(NC(=O)C2C3/C=C\CCCCC32)cc1 (stereo not given) here?
A: -6.56%

Q: With Cc1cc(F)ccc1S(=O)(=O)N1CCCOC1CNC(=O)C(=O)NC1CCCCC1 (stereo not given) as the molecule, how does the inhibition read?
A: -6.82%

Q: Which inhibition does the source give for CCOC(=O)N1CCN(c2c(NCCCN3CCCCCC3)c(=O)c2=O)CC1 here?
A: 1.01%

Q: For CCOC(=O)/C(=N/Nc1ccccc1)N1CCCc2ccccc21, which inhibition is on record?
A: 0.18%

Q: With CCOC(=O)/C(=N/Nc1ccccc1OC)N1CCCc2ccccc21 as the molecule, how does the inhibition read?
A: 0.45%

Q: Which inhibition does the source give for Cc1ccc(S(=O)(=O)Cc2sc3ccccc3[n+]2C)cc1 here?
A: -1.05%

Q: Which inhibition does the source give for COc1ccc(NC(=O)C(CC(=O)O)Cc2ccccc2)cc1 (stereo not given) here?
A: -9.83%

Q: Which inhibition does the source give for Cc1ccc(SCCNC(=O)/C=C/c2ccc(Cl)cc2)cc1 here?
A: -7.24%

Q: Which inhibition does the source give for CC(=O)c1ccc(-c2ccc(/C=C(/Sc3n[nH]c(C)n3)C(=O)O)o2)cc1 here?
A: -2.81%

Q: With Cc1nc(S/C(=C/c2ccc(-c3ccc(C(=O)O)cc3)o2)C(=O)O)n[nH]1 as the molecule, how does the inhibition read?
A: -0.51%

Q: With CCCN1CCN(C(=O)c2ccc(CS(=O)c3ccc(Cl)cc3)o2)CC1 (stereo not given) as the molecule, how does the inhibition read?
A: -5.84%

Q: With Cc1ccc(C(=O)N(c2ccccn2)C(C)c2ccco2)cc1C (stereo not given) as the molecule, how does the inhibition read?
A: 6.78%

Q: Which inhibition does the source give for c1ccc(-c2nc(CSc3nnc(-c4cccs4)o3)cs2)cc1 here?
A: 3.49%

Q: Which inhibition does the source give for Cc1ccc(Nc2nc(CSc3n[nH]c(N)n3)cs2)cc1 here?
A: 0.79%

Q: Which inhibition does the source give for CCc1ccc(NC(=O)C(NS(=O)(=O)c2ccc3c(c2)CCN3C(C)=O)C(C)C)cc1 (stereo not given) here?
A: 0.33%

Q: For CCN(CC)c1nc(Nc2ccc([N+](=O)[O-])cc2)nc(N(CC)CC)n1, which inhibition is on record?
A: 6%

Q: For Cc1ccc(Nc2nc(N)c3ccccc3n2)cc1Cl, which inhibition is on record?
A: 11.2%

Q: For Cc1ccc(NC(=O)c2ccsc2)cc1NS(C)(=O)=O, which inhibition is on record?
A: -6.89%

Q: Which inhibition does the source give for C=CCc1c(C)nc(C)nc1N/N=C/c1ccc([N+](=O)[O-])cc1 here?
A: -6.42%

Q: For O=C(Cn1c(=O)c2cccn2c2cccnc21)N1CCN(c2ccc(Cl)cc2)CC1, which inhibition is on record?
A: 0.96%

Q: For CN1CCN(C(=O)CCn2c(=O)c3cccn3c3cccnc32)CC1, which inhibition is on record?
A: 6.95%

Q: With Cc1ccc(CN2CCC(c3nc4ccc(Cl)cc4[nH]3)CC2)cc1 as the molecule, how does the inhibition read?
A: 2.51%

Q: Which inhibition does the source give for Cc1cc2nc(C3CCN(Cc4nnnn4Cc4ccccc4)CC3)[nH]c2cc1C here?
A: 34%

Q: With CC(=O)Nc1ccc(SCC(=O)Nc2sccc2C#N)cc1 as the molecule, how does the inhibition read?
A: -2.99%

Q: Which inhibition does the source give for O=C(OCC(=O)c1c[nH]c2ccccc12)c1ccc(Br)o1 here?
A: 5.56%

Q: For O=C(OCC(=O)c1c[nH]c2ccccc12)c1cncc(Br)c1, which inhibition is on record?
A: -0.17%

Q: With CCOC(=O)c1c(NC(=O)c2ccccc2C(=O)O)sc2c1CCC2 as the molecule, how does the inhibition read?
A: -2.86%

Q: Which inhibition does the source give for CCOC(=O)c1c(NC(=O)c2ccccc2C(=O)O)sc2c1CCCC2 here?
A: -6.92%

Q: With CCN1CCN(CC(O)COc2ccc(C)c(C)c2)CC1 (stereo not given) as the molecule, how does the inhibition read?
A: 4.44%

Q: Which inhibition does the source give for COC(=O)c1sccc1NC(=O)c1ccccc1C(=O)O here?
A: 1.76%

Q: For CCn1nc(NC(=O)c2ccncc2)c2cc3ccc(C)cc3nc21, which inhibition is on record?
A: 4.05%

Q: Which inhibition does the source give for CCn1nc(NC(=O)c2ccncc2)c2cc3ccccc3nc21 here?
A: 2.23%

Q: Which inhibition does the source give for O=C(Nc1ccccc1C(=O)O)c1cc(S(=O)(=O)N2CCCCC2)c(Cl)cc1Cl here?
A: -1.16%

Q: With CCn1c2ccc(CC(=O)O)cc2c2cc(CC(=O)O)ccc21 as the molecule, how does the inhibition read?
A: -11.4%

Q: With COc1ccc(NC(=O)CN2CCN(CC(=O)Nc3ccccc3F)CC2)c(OC)c1 as the molecule, how does the inhibition read?
A: -3.25%

Q: Which inhibition does the source give for Cc1ccc(NC(=O)c2nc[nH]c2C(=O)NCCCNC(=O)c2[nH]cnc2C(=O)Nc2ccc(C)cc2)cc1 here?
A: 5.52%

Q: For Cc1ccc(Nc2ccc(-n3ccnc3)nn2)cc1C, which inhibition is on record?
A: -0.37%

Q: For c1ccc(Nc2ccc(-n3ccnc3)nn2)cc1, which inhibition is on record?
A: -2%

Q: Which inhibition does the source give for COCc1cc(=O)[nH]c(/N=C(\N)Nc2ccc(C)cc2)n1 here?
A: -14.4%

Q: Which inhibition does the source give for Cc1nn(C)c(C)c1Nc1ccc(N2C(=O)C3C4C=CC(C4)C3C2=O)cc1[N+](=O)[O-] (stereo not given) here?
A: 10.1%

Q: Which inhibition does the source give for CCCn1nnnc1SCC(=O)N1C(C)CCCC1C (stereo not given) here?
A: 5.01%

Q: With COc1ccc(C(OCC(O)CNCCc2ccccc2)c2ccc(OC)cc2)cc1 (stereo not given) as the molecule, how does the inhibition read?
A: 19.9%

Q: Which inhibition does the source give for COc1ccccc1COCC(O)CNCCc1ccc(C(F)(F)F)cc1 (stereo not given) here?
A: 1.34%

Q: With O=C(O)CCn1nnc(-c2ccccc2)n1 as the molecule, how does the inhibition read?
A: -0.81%

Q: For COc1ccc(OCC(=O)N(Cc2ccco2)C2CCS(=O)(=O)C2)cc1 (stereo not given), which inhibition is on record?
A: 3.83%

Q: With Cc1ccc(S(=O)(=O)N2CCCCC2)cc1NC(=O)C1CCC1 as the molecule, how does the inhibition read?
A: 0.72%

Q: For Cc1ccc(-c2nc3ccsc3c(=O)[nH]2)cc1, which inhibition is on record?
A: 5.58%

Q: For Cc1ccc(-c2nc3ccccc3c(=O)o2)cc1, which inhibition is on record?
A: 12.5%

Q: For C=CCN1C(=O)/C(=C/c2cccs2)S/C1=N\S(=O)(=O)c1ccc(F)cc1, which inhibition is on record?
A: 0.38%

Q: Which inhibition does the source give for COc1ccc(NC(=O)CCNC(=O)C2CCN(S(=O)(=O)c3ccc(OC)cc3)CC2)cc1 here?
A: 10.1%

Q: For CC(C)(C)OC(=O)COc1cc(O)c2c(=O)cc(-c3ccccc3)oc2c1, which inhibition is on record?
A: 39.4%

Q: For O=C(COc1cc(O)c2c(=O)cc(-c3ccccc3)oc2c1)c1ccccc1, which inhibition is on record?
A: -3.97%

Q: With CSc1nnc(-c2cc(Br)ccc2N=Cc2c(C)[nH]n(-c3ccccc3)c2=O)c(=O)[nH]1 as the molecule, how does the inhibition read?
A: 4.16%

Q: Which inhibition does the source give for O=[N+]([O-])c1c(Nc2ccccc2O)cc(N2CCOCC2)c2nonc12 here?
A: 0.81%
